biological target: Shiga toxin 2 (Escherichia coli O157:H7) (UniProt P09385+P09386); experiment: E. coli 0.157:H7 Shiga Toxin SOP - stx2 screening assay; format: functional; parameters: scale not given: direction of the effect not stated beside the values; details: 30 µM

Compound	Percent Effect
Cc1cnn(CC2CN(c3cnc4ccccc4n3)CCO2)c1 (stereo not given)	-0.837%
Cc1cccnc1CN(C)CC1(O)CCCN(CC2CCCCC2)C1=O (stereo not given)	2.24%
O=C(CSc1nncs1)N1CCN(Cc2ccc(Cl)s2)CC1	-5.37%
CC(C)C(=O)N1CCN(Cc2cc(-c3ccncc3)nn2C)CC1	-50.3%
CC(C)CN1C(=O)c2ccc(C(=O)NCCc3c[nH]cn3)cc2C1=O	-22.9%
O=C(NC1CC1)c1ccc2ccc(N3CCN(CC4CC4)CC3)n2c1	-80.6%
O=C(Cc1ccc(F)cc1)N1CCn2cc(Cn3cccn3)nc2C1	5.65%
CN(Cc1noc(C2CC2)n1)C1CCN(Cc2ccncc2)C1 (stereo not given)	-32.1%
CCn1cc(CN(C)S(=O)(=O)c2cnn(CC)c2C)c(C)n1	3.32%
CC(CNC(=O)c1ccc(F)cc1Cl)N1CCCC1 (stereo not given)	-4.69%
Cc1nc(C)c(C(=O)OCCNc2ncccc2C#N)s1	-15.1%
CN(Cc1ccccc1Br)C(=O)Cn1nc(-c2ccc(F)cc2)oc1=O	-11.3%
O=C(NCc1nnc2ccccn12)N1CCc2sccc2C1	1.75%
c1cnc2c(c1)cc(C1CCOCC1)n2CCN1CCOCC1	4.5%
CCc1cnc(N2C[C@H]3C[C@H](C(=O)N(C)C)[C@@H](C2)O3)nc1	-0.162%
Cc1cc(CN2CC[C@H]3C[C@H](C(=O)N4CCC(C)CC4)O[C@H]3C2)no1	0.444%
Cc1occc1C(=O)N1CCC2(CCN(Cc3nccs3)C2)CC1	-15.8%
Cc1cnn(CC2CCCN2CC(=O)Nc2cc(C)nn2C)c1 (stereo not given)	-20.9%
CCc1nc(CCNC(=O)C2CCOC2)sc1C (stereo not given)	30.6%
Cc1csc(NC(=O)CN2CCC(c3ccnn3CCO)CC2)n1	-16.7%
